Assay results as given in PubChem BioAssay AID1662 (Broad Institute, 2009).
Where “and” joins values, the source holds several entries; their conditions need not be identical. Identical values can stand only once. About 4,000 (1.3%) of roughly 300,000 compounds were called active.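 How the source made its calls: active means mean replicate score, as percent of positive control median, at least 50; inconclusive means mean below 50 but one replicate at or above 50; inactive means mean and every replicate below 50.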 Only a selection was taken, and actives are over-represented in it overall.

Assay: kanamycin survival loss of SKKanGAS strain – BacTiter-Glo luminescence, streptokinase expression inhibitor project, primary screen (AID 1662);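 further: strain carries kanamycin resistance gene driven by streptokinase promoter and grows in 40 µg/ml kanamycin; loss of luminescence reflects streptokinase promoter inhibition or plain growth inhibition; 0% = median of DMSO wells and 100% = positive control at its reference dose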
Settings: S. pyogenes SKKanGAS, kanamycin growth, 6 h, at 7.5 µM, active compounds read high

Structure (SMILES)	inhibition
CCOc1ccc(CN(C)C(=O)c2ccc(=O)[nH]c2)cc1	1.34% (inactive)
CCOC(=O)c1c(-c2ccc(C)cc2)csc1/N=C(\C)C1=C(O)c2ccccc2C1=O	8.34% (inactive)
C[C@H]1CC[C@]2(O[C@@H](CCO)C[C@@H](O)[C@@H]2O)O1	-3.21% (inactive)
CC(C)(C)Nc1nc(-c2ccccn2)nc2ccccc12	87.4% (active)
Oc1ccc(CN2CCN(c3ncccn3)CC2)cc1	-0.583% (inactive)
CC(=O)Nc1ccc(/C=N/NC(=O)c2cccs2)cc1	5.44% (inactive)
COc1cc(OC)c(OC)cc1CN1CCN(C(=O)c2cccc3ccccc23)CC1	-1.09% (inactive)
O=C(NC1CCN(C(=S)NCc2ccco2)CC1)c1ccc(F)cc1	13.3% (inactive)
Cc1ccc(-n2ncc3c2CC(C)(C)CC3NC(=O)Cc2c(C)noc2C)cc1 (stereo not given)	-4.1% (inactive)
O=C(COC(=O)CSc1nnc(-c2ccc(Cl)cc2)o1)Nc1cc(Cl)cc(Cl)c1	3.37% (inactive)
Cc1ccc(CS(=O)(=O)c2ncc(Cl)c(C(=O)Nc3nnc(C)s3)n2)cc1	2.36% (inactive)
COC(=O)N/N=C/c1c[n+]([O-])c2ccccc2[n+]1[O-]	50.6% (active)
O=C(N/N=C/c1ccc(O)cc1)/C(=C/c1ccc([N+](=O)[O-])cc1)NC(=O)c1ccccc1	-0.983% (inactive)
COc1ccc(NC(=O)CSc2nc3ccccc3c(=O)n2C)cc1	-4.23% (inactive)
Cc1cc(C)cc(OCC(=O)Nc2cc(NC(=O)COc3cc(C)cc(C)c3)cc(C(=O)O)c2)c1	26% (inactive)
CC(C)(C)NC(=O)c1cccc(NC(=O)Cc2ccc(Br)cc2)c1	0.415% (inactive)
O=C(Nc1c2c(nn1-c1ccccc1)CS(=O)(=O)C2)C1CCCC1	-3.29% (inactive)
Cc1nc(NC(=O)c2cccc(Cl)c2)sc1-c1csc(Nc2cccc(Cl)c2)n1	25.6% (inactive)
O=C(CN1CCSCC1)N/N=C/c1ccc(F)cc1F	-4.84% (inactive)
O=C(O)C(c1ccccc1)N1C(=O)/C(=C\c2ccc(-c3cccc(Cl)c3)o2)SC1=S (stereo not given)	94% (active)

Structure (SMILES)	inhibition
CC[N+]1(CC)CC2=Cc3ccccc3CC2C1 (stereo not given)	5.88% (inactive)
CCOc1cc(NC(=O)CCl)c(OCC)cc1NC(C)=O	-2.78% (inactive)
Oc1ccc(Br)cc1/C=N/Nc1ccccn1	106% (active)
Cc1ccc(C(=O)Nc2nnc(C3=COCCO3)o2)cc1C	85.9% (active)
CCc1noc(C)c1C(=O)Nc1nc2ccc(OC)cc2s1	-6.51% (inactive)
COc1cc(OC)c(/C=N/NC(=O)c2ccc([N+](=O)[O-])cc2)cc1Br	-10.8% (inactive)
CC(C)(C)C(=O)NNC(=O)c1ccc(Oc2cc(Cl)cc(Cl)c2)o1	0.127% (inactive)
CNC(=O)c1nnn(-c2ccccc2)c1C(=O)NC	3% (inactive)
COc1ccc2nc(NC(=O)NC3CCCCC3)sc2c1	-5.74% (inactive)
CC1=NNC(=O)C1CCC(=O)N/N=C\c1cccc(Cl)c1 (stereo not given)	4.3% (inactive)
CC(=O)Nc1ccc(NC(=S)NC(=O)c2ccc([N+](=O)[O-])c(C)c2)cc1	-0.0689% (inactive)
CCCn1c(C2CCCN2c2nc(-c3ccc(C)cc3)cs2)nc2cc(Cl)c(N3CCCCC3)cc21 (stereo not given)	9.01% (inactive)
CCc1ccc(Oc2nc([N+](=O)[O-])nn2C)cc1	2.57% (inactive)
CCc1nn(CCCN2CCN(c3cccc(Cl)c3)CC2)c(=O)n1CCOc1ccccc1	-2.67% (inactive) and -3.29% (inactive)
O=C(COC(=O)c1ccccc1Br)Nc1nnc(-c2ccccc2)o1	72.3% (active)
COc1ccc(N=Nc2c(-c3ccc(OC)cc3)[nH]oc2=O)cc1	6.47% (inactive)
Cc1ccc(OCc2nnc(SC3CCc4ccccc4C3=O)n2C)cc1 (stereo not given)	1.05% (inactive)
Cc1cccc(-n2nc3c(c2NC(=O)c2cc4ccccc4o2)CS(=O)(=O)C3)c1	1.09% (inactive)
Nc1cccc2c1C(=O)N(Cc1nnc(-c3ccccc3Br)o1)C2=O	-13.7% (inactive)
CCc1nc(NCCO)c(C#N)c2c1CCCC2	-3.02% (inactive)

Structure (SMILES)	inhibition
O=C(CC1SC(=Nc2ccccc2F)N(CCN2CCOCC2)C1=O)Nc1ccc(F)cc1F (stereo not given)	-5.01% (inactive)
CCCCCC(O)c1cccc(OCc2ccc3ccccc3n2)c1 (stereo not given)	15.6% (inactive)
Cc1ccc(C(=O)N/N=C\c2cc(Br)c(Br)o2)cn1	6.13% (inactive)
NC1=NC(=O)C(Cc2cccc(Cl)c2Cl)S1 (stereo not given)	-7.45% (inactive)
Clc1ccc(Cl)c(Oc2ccc(Oc3nc(Cl)ccc3Cl)cc2)n1	-7.12% (inactive)
CC(C)Cn1c(N)c(C(=O)NCc2cccs2)c2nc3ccccc3nc21	88.2% (active)
CCc1ccc2nc3sc(C(=O)Nc4nnc(CC)s4)c(N)c3cc2c1	95.3% (active)
Cc1cc(Cl)c2oc(C(=O)N3CCC(O)(c4ccccc4)CC3)c(C)c2c1	64.2% (active)
COC(=O)c1cc(-c2cccs2)nc2ccccc12	-7.36% (inactive)
COc1cc(NS(=O)(=O)c2ccc3ccccc3c2)c2ncccc2c1	85% (active)
CN(C)CCn1c2c(c(SCC(=O)NCc3ccccc3)nc1=O)CCC2	-2.81% (inactive)
COCc1c(C(=O)OCc2c(C)noc2C)oc2ccccc12	2.6% (inactive)
Cc1ccc(S(=O)(=O)c2c(COC(=O)c3cccc(Cl)c3)c(-c3ccccc3)nn2C)cc1	-28.6% (inactive)
COc1cc(NS(=O)(=O)c2ccc(NC(=S)NC(=O)c3ccc(Br)cc3)cc2)ncn1	16.4% (inactive)
Cc1ccc(C)c(NC(=S)NNC(=S)Nc2ccc(C(C)C)cc2)c1	51.2% (active)
O=C1CCCc2c1nc(-c1cccc(Cl)c1)n2O	-3.24% (inactive)
Oc1ccc(N=Nc2nccs2)c(O)c1	3.07% (inactive)
Cc1cc(NC(=O)CSc2nc3cc(Cl)ccc3c(=O)n2Cc2ccco2)no1	1.74% (inactive)
COc1cc(/C=N\Nc2nc(-c3cccs3)c(NC(C)=O)s2)ccc1O	1.83% (inactive)
Cc1cc(Cl)c2oc(C(=O)N(C)C(C)c3ccccn3)c(C)c2c1 (stereo not given)	8.03% (inactive)
